Assay results from PubChem BioAssay (EPA / NIEHS).
The source made the active and inactive calls. The calls were made as follows: active = hit-call score of the fitted dose curve at least 0.9, where 1 is the maximum; inactive = score below 0.9.

read-out: growth arrest and DNA damage 45 (GADD45B), GADD45B (gene 4616); assay: LTEA_HepaRG_GADD45B: Life Technologies and Expression Analysis (LTEA) Assay for growth arrest and DNA damage 45 (GADD45B) using HepaRG (AID 2283461); conditions: mRNA level, 48 h; actives raise or lower the signal
Outline: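 Human HepaRG monolayers receive chemicals for 48 h at eight half-log concentrations, highest 100 uM, in 0.5% DMSO. Expression is measured by TaqMan qRT-PCR and normalized to ACTB, GAPDH and POLR2A.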

With CCCCC(O)(Cn1cncn1)c1ccc(Cl)cc1Cl (stereo unspecified) as the compound, how does the outcome read?
Its outcome is “inactive”.

How did the outcome turn out when CC(C)N1C(=O)c2ccccc2NS1(=O)=O was run?
Its outcome is “inactive”.

O=C(Nc1ccccc1-c1ccc(Cl)cc1)c1cccnc1Cl was tested. Which outcome did it give?
The outcome was “inactive”.

N#CN=C1SCCN1Cc1ccc(Cl)nc1 was tested. Which outcome did it give?
Its outcome is “inactive”.

For CCNC(=O)NC(=O)C(C#N)=NOC, which outcome is on record?
The outcome was “inactive”.

Cc1c(COC(=O)[C@@H]2[C@H](/C=C(\Cl)C(F)(F)F)C2(C)C)cccc1-c1ccccc1 was tested. Which outcome did it give?
Its outcome is “inactive”.

C=C(C)CN(CC)c1c([N+](=O)[O-])cc(C(F)(F)F)cc1[N+](=O)[O-] was tested. Which outcome did it give?
The outcome was “inactive”.

Which outcome does the source give for CC(C)C1(C)N=C(c2ncccc2C(=O)O)NC1=O (stereo unspecified) here?
The outcome was “inactive”.

How did the outcome turn out when CCCC(=NOCC)C1=C(O)CC(CC(C)SCC)CC1=O (stereo unspecified) was run?
Its outcome is “inactive”.

Which outcome does the source give for O=C1C2CC=CCC2C(=O)N1SC(Cl)(Cl)Cl (stereo unspecified) here?
The outcome was “inactive”.

With COCc1cnc(C2=NC(C)(C(C)C)C(=O)N2)c(C(=O)O)c1 (stereo unspecified) as the compound, how does the outcome read?
Its outcome is “inactive”.

With Cc1nc(N(C)C)nc(OC(=O)N(C)C)c1C as the compound, how does the outcome read?
Its outcome is “inactive”.

How did the outcome turn out when CC(C)N1C(=O)N(c2ccccc2)CSC1=NC(C)(C)C was run?
Its outcome is “inactive”.

How did the outcome turn out when Clc1cccc(C(Cl)(Cl)Cl)n1 was run?
Its outcome is “inactive”.

Which outcome does the source give for CC1(C)CON(Cc2ccccc2Cl)C1=O here?
The outcome was “inactive”.

With CN/C(=N\[N+](=O)[O-])NCc1cnc(Cl)s1 as the compound, how does the outcome read?
The outcome was “inactive”.

Which outcome does the source give for Cc1ccc(N=CN(C)C=Nc2ccc(C)cc2C)c(C)c1 here?
The outcome was “inactive”.

How did the outcome turn out when CCN(CC)c1nc(C)cc(OP(=S)(OC)OC)n1 was run?
Its outcome is “inactive”.

COCC(C)N(C(=O)CCl)c1c(C)csc1C (stereo unspecified) was tested. Which AC50 did it give?
Its AC50 is 74.1 µM (active).

With CCOc1nc(C(Cl)(Cl)Cl)ns1 as the compound, how does the AC50 read?
The AC50 was 1.23 µM (active).

With CCC(C)n1c(=O)[nH]c(C)c(Br)c1=O (stereo unspecified) as the compound, how does the AC50 read?
Its AC50 is 28.5 µM (active).

Which outcome does the source give for Nc1cnn(-c2ccccc2)c(=O)c1Cl here?
The outcome was “inactive”.

Which outcome does the source give for N#Cc1c(Cl)cccc1Cl here?
The outcome was “inactive”.

How did the outcome turn out when CCN(CC)C(=O)C(C)Oc1cccc2ccccc12 (stereo unspecified) was run?
Its outcome is “inactive”.

CC1(C)C(C(=O)OC(C#N)c2cccc(Oc3ccccc3)c2)C1(C)C (stereo unspecified) was tested. Which outcome did it give?
The outcome was “inactive”.

CC(C)Nc1nc(Cl)nc(NC(C)C)n1 was tested. Which outcome did it give?
Its outcome is “inactive”.

With N#Cc1c[nH]cc1-c1cccc2c1OC(F)(F)O2 as the compound, how does the AC50 read?
The AC50 was 27.1 µM (active).

CCCN(CC)CC1COC2(CCC(C(C)(C)C)CC2)O1 (stereo unspecified) was tested. Which outcome did it give?
Its outcome is “inactive”.

CCNP(=S)(OC)O/C(C)=C/C(=O)OC(C)C (stereo unspecified) was tested. Which outcome did it give?
Its outcome is “inactive”.

Which outcome does the source give for CS(=O)(=O)c1ccc(C(=O)C2C(=O)CCCC2=O)c([N+](=O)[O-])c1 here?
Its outcome is “inactive”.

For COP(=S)(OC)Oc1ccc([N+](=O)[O-])c(C)c1, which outcome is on record?
Its outcome is “inactive”.

How did the outcome turn out when COC(=O)NC(=S)Nc1ccccc1NC(=S)NC(=O)OC was run?
The outcome was “inactive”.

Which outcome does the source give for COc1cc(Cl)c(OC)cc1Cl here?
The outcome was “inactive”.

Which outcome does the source give for CC(C)(C)C(=O)C(Oc1ccc(Cl)cc1)n1cncn1 (stereo unspecified) here?
Its outcome is “inactive”.

CCCCOCN(C(=O)CCl)c1c(CC)cccc1CC was tested. Which outcome did it give?
Its outcome is “inactive”.

read-out: ABC Transporter (ABCC3), ABCC3 (gene 8714); assay: LTEA_HepaRG_ABCC3: Life Technologies and Expression Analysis (LTEA) Assay for ABC Transporter (ABCC3) using HepaRG (AID 2283462); conditions: mRNA level, 48 h; actives raise or lower the signal
Outline: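 Transcriptional change of ABCC3 in HepaRG after 48 h treatment, determined by qRT-PCR normalized to endogenous controls. Concentrations spanned eight half-log steps to 100 uM in 0.5% DMSO.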

For CCCCC(O)(Cn1cncn1)c1ccc(Cl)cc1Cl (stereo unspecified), which AC50 is on record?
Its AC50 is 50 µM (active).

For CC(C)N1C(=O)c2ccccc2NS1(=O)=O, which outcome is on record?
The outcome was “inactive”.

With O=C(Nc1ccccc1-c1ccc(Cl)cc1)c1cccnc1Cl as the compound, how does the outcome read?
Its outcome is “inactive”.

For N#CN=C1SCCN1Cc1ccc(Cl)nc1, which outcome is on record?
Its outcome is “inactive”.

For CCNC(=O)NC(=O)C(C#N)=NOC, which AC50 is on record?
Its AC50 is 0.791 µM (active).

Cc1c(COC(=O)[C@@H]2[C@H](/C=C(\Cl)C(F)(F)F)C2(C)C)cccc1-c1ccccc1 was tested. Which outcome did it give?
The outcome was “inactive”.

How did the outcome turn out when C=C(C)CN(CC)c1c([N+](=O)[O-])cc(C(F)(F)F)cc1[N+](=O)[O-] was run?
Its outcome is “inactive”.

Which outcome does the source give for CC(C)C1(C)N=C(c2ncccc2C(=O)O)NC1=O (stereo unspecified) here?
Its outcome is “inactive”.

For CCCC(=NOCC)C1=C(O)CC(CC(C)SCC)CC1=O (stereo unspecified), which outcome is on record?
The outcome was “inactive”.

How did the outcome turn out when O=C1C2CC=CCC2C(=O)N1SC(Cl)(Cl)Cl (stereo unspecified) was run?
The outcome was “inactive”.

Which outcome does the source give for COCc1cnc(C2=NC(C)(C(C)C)C(=O)N2)c(C(=O)O)c1 (stereo unspecified) here?
Its outcome is “inactive”.

For Cc1nc(N(C)C)nc(OC(=O)N(C)C)c1C, which outcome is on record?
The outcome was “inactive”.

Which outcome does the source give for CC(C)N1C(=O)N(c2ccccc2)CSC1=NC(C)(C)C here?
Its outcome is “inactive”.

Which outcome does the source give for Clc1cccc(C(Cl)(Cl)Cl)n1 here?
Its outcome is “inactive”.

For CC1(C)CON(Cc2ccccc2Cl)C1=O, which outcome is on record?
The outcome was “inactive”.

Which outcome does the source give for CN/C(=N\[N+](=O)[O-])NCc1cnc(Cl)s1 here?
The outcome was “inactive”.

Cc1ccc(N=CN(C)C=Nc2ccc(C)cc2C)c(C)c1 was tested. Which outcome did it give?
The outcome was “inactive”.

For CCN(CC)c1nc(C)cc(OP(=S)(OC)OC)n1, which outcome is on record?
The outcome was “inactive”.

Which outcome does the source give for COCC(C)N(C(=O)CCl)c1c(C)csc1C (stereo unspecified) here?
Its outcome is “inactive”.

For CCOc1nc(C(Cl)(Cl)Cl)ns1, which outcome is on record?
The outcome was “inactive”.

Which outcome does the source give for CCC(C)n1c(=O)[nH]c(C)c(Br)c1=O (stereo unspecified) here?
Its outcome is “inactive”.

Nc1cnn(-c2ccccc2)c(=O)c1Cl was tested. Which outcome did it give?
The outcome was “inactive”.

With N#Cc1c(Cl)cccc1Cl as the compound, how does the outcome read?
Its outcome is “inactive”.

How did the outcome turn out when CCN(CC)C(=O)C(C)Oc1cccc2ccccc12 (stereo unspecified) was run?
Its outcome is “inactive”.

How did the outcome turn out when CC1(C)C(C(=O)OC(C#N)c2cccc(Oc3ccccc3)c2)C1(C)C (stereo unspecified) was run?
The outcome was “inactive”.

With CC(C)Nc1nc(Cl)nc(NC(C)C)n1 as the compound, how does the outcome read?
The outcome was “inactive”.

Which outcome does the source give for N#Cc1c[nH]cc1-c1cccc2c1OC(F)(F)O2 here?
The outcome was “inactive”.

With Cn1c(-c2ccccc2)cc(-c2ccccc2)[n+]1C as the compound, how does the AC50 read?
Its AC50 is 2.67 µM (active).

Which outcome does the source give for CCCN(CC)CC1COC2(CCC(C(C)(C)C)CC2)O1 (stereo unspecified) here?
Its outcome is “inactive”.

How did the outcome turn out when CCNP(=S)(OC)O/C(C)=C/C(=O)OC(C)C (stereo unspecified) was run?
The outcome was “inactive”.

CS(=O)(=O)c1ccc(C(=O)C2C(=O)CCCC2=O)c([N+](=O)[O-])c1 was tested. Which outcome did it give?
Its outcome is “inactive”.

With COP(=S)(OC)Oc1ccc([N+](=O)[O-])c(C)c1 as the compound, how does the outcome read?
Its outcome is “inactive”.

How did the outcome turn out when COC(=O)NC(=S)Nc1ccccc1NC(=S)NC(=O)OC was run?
The outcome was “inactive”.

With COc1cc(Cl)c(OC)cc1Cl as the compound, how does the outcome read?
The outcome was “inactive”.

CC(C)(C)C(=O)C(Oc1ccc(Cl)cc1)n1cncn1 (stereo unspecified) was tested. Which outcome did it give?
Its outcome is “inactive”.

CCCCOCN(C(=O)CCl)c1c(CC)cccc1CC was tested. Which outcome did it give?
Its outcome is “inactive”.
